# Assay outcomes as filed in PubChem BioAssay.
# The list is not random: actives were taken first. Their share in the collection is about 3.4%.
# MITF primary: MITF inhibitors, primary screen, biochemical, AlphaScreen, human; AlphaScreen MITF homodimerization, bead proximity signal; inhibition, % at 2.6 µM; 650,000 tested, 0.91% active; in the data active = inhibition above about 50%;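 note: 0% = vehicle wells with protein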
# Target sequence (O75030 whole entry, looked up): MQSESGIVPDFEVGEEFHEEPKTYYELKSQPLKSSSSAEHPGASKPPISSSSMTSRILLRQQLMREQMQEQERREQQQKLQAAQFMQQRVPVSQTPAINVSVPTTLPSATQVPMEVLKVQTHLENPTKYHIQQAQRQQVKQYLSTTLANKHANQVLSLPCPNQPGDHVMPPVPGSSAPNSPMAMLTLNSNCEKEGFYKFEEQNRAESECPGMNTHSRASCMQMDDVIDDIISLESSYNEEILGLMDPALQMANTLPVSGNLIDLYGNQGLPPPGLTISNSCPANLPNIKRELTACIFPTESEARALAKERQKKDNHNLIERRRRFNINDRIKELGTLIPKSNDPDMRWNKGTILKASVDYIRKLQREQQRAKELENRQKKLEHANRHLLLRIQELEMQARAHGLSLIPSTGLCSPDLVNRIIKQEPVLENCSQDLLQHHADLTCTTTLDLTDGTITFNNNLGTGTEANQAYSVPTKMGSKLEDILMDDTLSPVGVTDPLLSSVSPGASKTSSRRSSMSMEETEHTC
# FBW7 act: FBW7 E3 ligase activators, primary screen, biochemical, AlphaScreen, human; F-box/WD repeat-containing protein 7 (Homo sapiens), Q969H0; AlphaScreen FBW7–phospho-cyclin E peptide binding, activator screen; normalized activity (activation), % at 26.1 µM; 650,000 tested, 0.13% active; AID 1259310, 2017; in the data active = normalized activity above about 1.9%;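 note: purified mutant Fbw7 with reduced substrate affinity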
# GPR151 ag: activators of human GPR151, primary screen, cell-based, PathHunter beta-arrestin, luminescence; G-protein coupled receptor 151 (Homo sapiens), Q8TDV0; PathHunter beta-arrestin GPR151 cells; activation, % at 11.2 µM; 650,000 tested, 1% active; AID 1508602, 2020; in the data active = activation above about 4.9%;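 note: 0% = median of compound wells and 100% = cells with positive control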
# TEAD-YAP inh: TEAD-YAP interaction inhibition, primary screen, TEAD-YAP interaction inhibitor project, luminescence, HEK-TIYL cells; TEAD-Gal4/YAP UAS-luciferase luminescence; inhibition, % at 9.12 µM; 640,000 tested, 1.4% active; in the data active = inhibition above about 32%;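 note: 0% = median of test compound wells and 100% = reference inhibitor wells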
# * hit, by the source's call.
SMILES,MITF primary,FBW7 act,GPR151 ag,TEAD-YAP inh
O=C(NCc1ccccc1F)C1CCN(c2nnc(N3CCCC3=O)s2)CC1,3.0,-0.1,1.5,0.6
Cc1nc(CN2CCN(S(C)(=O)=O)CC2)cs1,-26.1,-0.1,0.5,-17.2
CCCNc1nc(-c2ccc(C(N)=O)cc2)nc2c1ncn2-c1ccsc1,7.1,0.1,-1.1,51.9*
c1cncc(-c2nc(NCCCn3ccnc3)cc(-c3ccncc3)n2)c1,13.0,-0.7,-1.5,13.1
CC1CC(C)CN(C(=O)c2cc3ccccc3oc2=O)C1 (stereo not drawn),-1.9,0.0,0.0,9.6
CCc1nnc2n1N(C(C)=O)C(c1ccc(Cl)cc1)=C(C(C)=O)S2,1.8,-0.1,0.3,18.7
O=C(N/N=C/c1ccc(O)c(O)c1O)c1sc2ccccc2c1Cl,60.8*,-0.7,-1.0,-0.8
CC1=C(C)/C(=N\S(=O)(=O)c2ccccc2)C=C(Cl)C1=O,6.2,-0.1,-0.5,1.4
COC(=O)c1cc(OC)c(OC)cc1NC(=S)NC(=O)c1ccccc1,-1.4,-0.1,-0.8,33.4*
CCC1CN(Cc2cc(OC)c3c(c2)OCO3)Cc2cc(OC)ccc2O1 (stereo not drawn),27.9,0.3,-0.3,0.3
Cc1ccc(C)c(CSc2nc3[nH]ncc3c(=O)[nH]2)c1,9.9,0.2,1.4,36.7*
O=C(Nc1cccc(OC(=O)c2ccc(F)c(S(=O)(=O)N3CCOCC3)c2)c1)c1ccccc1,-2.8,-0.1,-0.8,32.2*
Cc1nc(CC(=O)c2ccc(O)c(O)c2O)cs1,79.3*,-0.5,-1.0,-15.0
Cc1ccc(C)c(NC(=O)C2CC3c4ccccc4C2c2ccccc23)c1 (stereo not drawn),0.7,2.0*,-0.9,1.4
CCCCC(=O)NC(c1ccc(OC)cc1)c1ccc2cccnc2c1O (stereo not drawn),41.1,-1.7,-0.3,80.3*
Cc1ccc(NC(=O)Cn2c(C)cc(=O)c3ccccc32)cc1C,9.7,0.8,3.4,44.6*
Cc1cc(OCCOCCNC(C)(C)C)cc(C)c1Cl,30.5,0.1,0.8,-0.2
O=c1cc2oc3cc(O)c(O)cc3c(-c3cccc(Cl)c3Cl)c-2cc1O,102.4*,-0.1,-1.1,11.4
CCOc1ccc2nc(N=C(NC(C)=O)NC(C)=O)nc(C)c2c1,-6.6,-0.1,0.4,-56.4
Cc1ccc2cc(CN(C3CCCCC3)S(C)(=O)=O)c(=O)[nH]c2c1,13.3,0.3,-1.4,6.2
C=CCN(CC=C)Cc1c(C(=O)N2CCOCC2)nc2ccccn12,-2.9,-0.1,0.5,4.5
N#Cc1ccc(/C=N/NC(=O)c2ccccc2O)cc1,6.8,-0.1,-1.3,-13.5
Oc1c(/C=N/n2cnnc2)sc2ccccc12,25.6,0.4,-3.8,72.5*
COC(=O)Nc1nc2ccc(C(=O)c3ccccc3)cc2[nH]1,-4.8,0.5,3.1,32.6*
Cc1nn(C)c(C)c1-c1nc(NCCN2CCOCC2)c2ncn(-c3ccsc3)c2n1,9.6,0.0,-2.0,38.2*
SMILES,MITF primary,FBW7 act,GPR151 ag,TEAD-YAP inh
CC1=CN2C(=N)/C(=C/c3ccc(-c4cc([N+](=O)[O-])ccc4C)o3)C(=O)N=C2S1,15.2,0.0,-0.7,-1.7
Nc1c(C(=O)Nc2cccc(C(=O)O)c2)sc2nc3c(cc12)CCC3,2.3,0.8,-7.2,57.5*
CCc1ccc(CN2CCOc3ccc(CN4CCC(Oc5cccnc5)CC4)cc3C2)o1,3.5,-0.1,0.0,19.6
O=C(OC1CCCCC1=O)c1ccc(S(=O)(=O)NCc2ccco2)cc1 (stereo not drawn),14.5,0.0,0.5,-0.2
Cc1cccc(C(=O)Nc2ccc(N3CCCCC3)cc2)c1,11.9,-0.1,-7.1,12.0
CCc1cc2c(=O)n(-c3ccccc3)c(SCC(=O)c3ccc(Br)cc3)nc2s1,-3.6,-0.1,-0.8,7.1
O=C(NCC1Cc2c(F)ccc(-c3ccncc3)c2O1)C1(N2CCOCC2)CCCCC1 (stereo not drawn),6.0,0.0,0.0,-10.8
Cc1ccc(OCC(=O)Nc2ccc(F)c([N+](=O)[O-])c2)cc1C,-8.1,-0.2,0.5,12.8
Nc1ccc(-c2cn3c4c(sc3n2)CCCC4)cc1,-9.4,0.0,-0.3,26.8
Cc1cncc2cccc(S(=O)(=O)N3CCCN(C(=O)CN)C[C@@H]3C)c12,16.2,0.1,0.9,36.0*
CCOc1ccccc1C(=O)Nc1cc(C)ccc1C,-4.2,-0.1,0.2,2.2
